# Measurements reported in PubChem BioAssay.
# The source made the active and inactive calls. The rule behind the calls is not given here.
# Tested on: Aerobactin synthetase IucA (Klebsiella pneumoniae hvKP1)
# Test: Biochemical IucA enzyme inhibition primary screen of the Spectrum library (AID 1346200);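 note: 100% = wells without compound and 0% = wells lacking enzyme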
# Conditions: malachite green pyrophosphate, A620, at 8 µM, stronger effect = lower value
row,Compound,activity remaining
1,CC1=C(/C=C/C(C)=C/C=C/C(C)=C/C=C/C=C(C)/C=C/C=C(C)/C=C/C2=C(C)C(=O)C(O)CC2(C)C)C(C)(C)CC(O)C1=O (stereo not drawn),109% (inactive)
2,CC(C)c1ccc2c(c1)CCC1[C@](C)(CN)CCC[C@]21C (stereo partly drawn),111% (inactive)
3,CC(C)(C)CC(C)(C)c1ccc(OCCOCC[N+](C)(C)Cc2ccccc2)cc1,113% (inactive)
4,Nc1ncnc2c1ncn2[C@@H]1O[C@H](CO)[C@@H](O)[C@@H]1O,107% (inactive)
5,CC(C)(O)[C@@H]1Cc2cc3ccc(=O)oc3cc2O1,113% (inactive)
6,COc1cc(-c2coc3cc(O[C@@H]4O[C@H](CO)[C@@H](O)[C@H](O)[C@H]4O)c(OC)c(O)c3c2=O)cc(O)c1OC,120% (inactive)
7,COc1cc(N)c(Cl)cc1C(=O)NC1CCN(Cc2ccccc2)CC1,119% (inactive)
8,CC(=O)O[C@@H]1c2c(ccc3ccc(=O)oc23)OC(C)(C)[C@@H]1OC(=O)CC(C)C,103% (inactive)
9,C[C@@H]1CC2C3C[C@H](F)C4=CC(=O)C=C[C@]4(C)[C@@]3(F)[C@@H](O)C[C@]2(C)[C@@]1(O)C(=O)CO (stereo partly drawn),113% (inactive)
10,O=C(O)COCCN1CCN(C(c2ccccc2)c2ccc(Cl)cc2)CC1 (stereo not drawn),116% (inactive)
11,COc1ccc(-c2cc(=O)c3c(OC)c(OC)c(OC)c(OC)c3o2)cc1,121% (inactive)
12,NC(=NCCC[C@H](N)C(=O)O)NC(CCC(=O)O)C(=O)O (stereo partly drawn),107% (inactive)
13,Nc1nc2c(c(=O)[nH]1)N(C=O)C(CNc1ccc(C(=O)N[C@@H](CCC(=O)O)C(=O)O)cc1)CN2 (stereo partly drawn),104% (inactive)
14,CC(=O)Nc1ccc(S(=O)(=O)Nc2ccc([N+](=O)[O-])cc2)cc1,111% (inactive)
15,CC1(C)OC(=O)NC1=O,115% (inactive)
16,C[C@]12CCC(=O)C=C1CCC1C2[C@@H](O)C[C@@]2(C)C1CC[C@]2(O)C(=O)CO (stereo partly drawn),113% (inactive)
17,OC1C(O)C(O)C(O)C(O)C1O (stereo not drawn),103% (inactive)
18,Oc1ccc(Cl)c2cccnc12,121% (inactive)
19,CC(=O)Oc1ccc(C(c2ccc(OC(C)=O)cc2)c2ccccn2)cc1,82.7% (inactive)
20,C=C1C2CC[C@@]3(C)[C@H](c4ccoc4)OC(=O)C[C@]13O[C@H]1CC(=O)C(C)(C)C(CC(=O)OC)C21C (stereo partly drawn),124% (inactive)
21,COc1c(O)cc2c(-c3ccccc3)cc(=O)oc2c1OC,130% (inactive)
22,NCC1CCC(C(=O)O)CC1 (stereo not drawn),102% (inactive)
23,CC(=O)NC1SCCC1=O (stereo not drawn),112% (inactive)
